Bioassay records deposited in PubChem BioAssay by several laboratories.
CR mimetic SO – caloric restriction mimetics inhibiting age-related superoxide in yeast. S. cerevisiae aged cells, superoxide DHE fluorescence; active compounds read low. superoxide response (% of plate mean), % at 10 µM. actives 0.18% (n = 330,000). AID 2690;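 active = superoxide response under a set limit, about three screen SD below normal, cut at about 65% in these data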;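 note: yeast aged for seven days with compound at 30 °C before DHE staining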
Fh CTSL1 inh – counter-screen for PFM18AAP inhibitors: inhibitors of F. hepatica cathepsin L1. inhibition, % at 5.96 µM. recombinant F. hepatica cathepsin L1, Z-Leu-Arg-MCA fluorescence. actives 0.49% (n = 300,000);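 active = inhibition above the mean of all tested compounds plus 3 SD, set per screening campaign, cut at about 17% in these data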
V-ATPase pHluor – alters yeast V-ATPase proton transport; S. cerevisiae, pHLuorin cytosolic pH fluorescence; response, % at 10 µM; actives 0.37% (n = 350,000); AID 504577; in the data active = response mostly above about 7.3%, no sharp cut-off; inactive = mostly below about 5.4%; note: actives read high
hiPSC survival – enhancers of human iPSC single-cell survival; AID 602274; hiPSC single-cell survival, ATPlite luminescence; 100% = ROCK inhibitor wells, 0% = DMSO; actives 0.044% (n = 360,000); survival enhancement, % at 20 µM; in the data active = survival enhancement above about 18%;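 note: cells exposed to compounds for 16 hours before the ATP read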
Superoxide pick – confirmation of caloric restriction mimetics inhibiting yeast age-related superoxide; superoxide response (% of plate), % at 10 µM; S. cerevisiae aging, superoxide DHE fluorescence; active compounds read low; shares compounds with CR mimetic SO; actives 1% (n = 850);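 active = superoxide signal below 65% of the plate average of sample wells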;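 note: cells aged with compound for 7 days at 30 degrees C before staining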
DHE counter – compound alters DHE oxidation or fluorescence in yeast; fluorescence response, % at 10 µM; S. cerevisiae BY4741, flow cytometry; active compounds read low; shares compounds with CR mimetic SO; 850 tested, under 10 active; AID 435000;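 active = fluorescence response below 15%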;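 note: lower means stronger quenching of DHE signal or ROS scavenging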
A number is an active result; - = inactive; . = no result shown. Hits are enriched below; roughly 1% of the tested compounds scored in any of these assays.

SMILES | CR mimetic SO | Fh CTSL1 inh | V-ATPase pHluor | hiPSC survival | Superoxide pick | DHE counter
CC(OC(=O)CCc1nc2ccccc2[nH]c1=O)c1ccccc1 (stereo not given) | - | - | - | - | . | .
OCCNCC(O)Cn1c2ccccc2c2ccccc21 (stereo not given) | - | - | - | - | - | -
Cn1c(Cn2nnc3ccccc32)nnc1SCC(=O)N1c2ccccc2CCc2ccccc21 | - | - | - | - | . | .
CCCCCN(C(=O)CCC(=O)OCc1ccccc1Cl)c1c(N)n(CCCC)c(=O)[nH]c1=O | 60 | - | - | - | - | -
C=CCn1c(SCC(=O)Nc2cc(NC(C)=O)ccc2OC)nnc1-c1cccnc1 | - | - | - | - | - | -
Cc1ccc(-c2nnc(Nc3ccc(C(=O)N(C)C)cc3)c3ccccc23)cc1S(=O)(=O)NCC1CCCO1 (stereo not given) | - | - | - | - | - | -
CC(=O)c1ccc(N/N=C2/CCCNC2=O)cc1 | 63 | - | - | - | - | -
COc1ccc(CCNC(=O)CCc2ccc(OC)cc2)cc1 | - | - | - | - | . | .
CCNC(=S)NNC(=O)c1csc2c1CCCC2 | 58 | - | - | - | - | -
COc1ccc(C)cc1S(=O)(=O)Nc1ccc(F)cc1 | - | - | - | - | - | -
CCN(CC)C(=O)C1=C(C)N(CCCOC)C(=O)C(CC(=O)NCCCN(C)C)C1 (stereo not given) | . | . | - | - | . | .
Cc1ccc(C)c(-n2c(-c3ccc(Br)cc3)csc2=NC(=O)c2ccccc2F)c1 | 53 | - | - | - | - | -
COc1cccc(-c2nnc(SCC(=O)Nc3ccc(OC)c(OC)c3)n2N)c1 | - | - | - | - | - | -
Cc1nn(-c2nnc(NCc3ccccc3)nn2)c(C)c1Br | 63 | - | - | - | - | -
CC1(C)CC(=O)c2c(-c3cccs3)n[nH]c2C1 | 64 | - | - | - | - | -
C#CCNC(=O)C1=C[C@H](c2ccc(C(F)(F)F)cc2)C[C@H](OCc2ccc(CO)cc2)O1 | - | - | - | - | . | .
CC(=O)Nc1ccc(S(=O)(=O)Nc2nc3nc(-c4ccccc4)cc(-c4ccccc4)n3n2)cc1 | 60 | - | - | - | - | -
COc1ccc(OCCNC(=O)c2ccccc2Cl)cc1 | 64 | - | - | - | - | -
Cc1cccc(-c2cc3nc(-c4ccccc4)cc(=O)n3[nH]2)c1 | - | - | - | - | - | -
Cc1ccc(S(=O)(=O)N2CCOCC2)cc1NC(=O)CN(C)C1CCS(=O)(=O)C1 (stereo not given) | - | - | - | - | . | .
CCN(CC)S(=O)(=O)c1cc(OC)c(Cl)cc1Cl | 58 | - | - | - | - | -
N#CC(c1nc2ccccc2nc1N1CCCC1)S(=O)(=O)c1ccccc1 (stereo not given) | 63 | - | - | - | - | -
COc1cc(OC)cc(-c2nnc(SCC(=O)N(C(C)C)C(C)C)o2)c1 | - | - | - | - | - | -
COc1ccc(CC(=O)Nc2nc(-c3cccnc3)cs2)cc1 | 63 | - | - | - | - | -
O=C(CN(C(=O)CNC(=O)c1cccs1)c1cccc(F)c1)NC1CCCC1 | - | - | - | - | . | .
SMILES | CR mimetic SO | Fh CTSL1 inh | V-ATPase pHluor | hiPSC survival | Superoxide pick | DHE counter
O=C(Cc1ccc(-n2c(=S)[nH]c3ccccc3c2=O)cc1)N1CCN(c2ccccc2)CC1 | 65 | - | - | - | - | -
CCc1c(C)nc2c(-c3ccccc3)c(-c3ccccc3)[nH]n2c1=O | - | - | - | - | - | -
Cc1ccc(/C=N/NC(=O)c2nnn(-c3nonc3N)c2CNc2ccccc2)cc1 | 65 | - | - | - | - | -
COc1ccc(NC(=O)CN(C)C(=O)CCCN2C(=O)c3cccc4cccc(c34)C2=O)cc1 | - | - | - | - | . | .
Cc1nn(CC(=O)OC(C)C(=O)Nc2ccccc2[N+](=O)[O-])c(C)c1[N+](=O)[O-] (stereo not given) | - | - | - | - | . | .
CC(=O)[C@@]1(O)CCC2C3CC[C@H]4C[C@@H](O)CC[C@]4(C)C3CC[C@@]21C (stereo not given in full) | - | . | - | - | - | -
O=C(NCC(c1ccco1)N1CCN(c2ccccc2)CC1)C(=O)NC1CC1 (stereo not given) | - | - | - | - | . | .
CCOc1ccccc1CN1CCN(Cc2nc3c(s2)CCCC3)CC1CCO (stereo not given) | - | - | - | - | . | .
CC(=O)OCCN(Cc1ccccc1)Cc1ccc2c(c1)OCO2 | 64 | - | - | - | - | -
Cc1ccc(Cl)cc1NS(=O)(=O)c1cn(C)nc1C | 61 | - | - | - | - | -
Cc1cccn2c(=O)c3cc(C(=O)NCc4ccco4)c(=N)n(C(C)C)c3nc12 | 64 | - | - | - | - | -
COCCNC(=O)C1(C)CCCN(C(=O)c2cc(F)ccc2C)C1 (stereo not given) | . | . | . | - | . | .
CN(CC(=O)Nc1ccc(F)cc1)C(=O)c1ccc(N2C(=O)CCC2=O)cc1 | - | . | - | - | . | .
C=CCN(CC=C)CC(O)Cn1c2ccccc2c2ccccc21 (stereo not given) | - | - | - | - | - | -
O=C(Cn1nc(-c2ccccc2F)ccc1=O)Nc1ccc(S(=O)(=O)N2CCCCCC2)cc1 | - | - | - | - | . | .
CC(=O)c1c(C)[nH]c(C(=O)CN2CCN(S(=O)(=O)c3ccccc3)CC2)c1C | - | . | - | - | . | .
NC(=NC(=O)c1ccc(OC(F)(F)F)cc1)c1ccc(C(F)(F)F)cn1 | 62 | - | - | - | - | -
Cc1ccc2nc(C)c(CN3CCN(c4ccc([N+](=O)[O-])cc4Cl)CC3)n2c1 | - | - | - | - | . | .
CCOC(=O)N1CCC(N2Cc3cccc(C(=O)NCc4ccc(C)cc4)c3C2=O)CC1 | - | - | - | - | . | .
O=C1c2ccccc2CCc2ccc(Br)cc21 | - | . | - | - | . | .
CCOC(=O)N1CCN(CC(=O)Nc2sc(CC)cc2C(=O)c2ccc(OC)cc2)CC1 | 58 | - | - | - | - | -
CCOc1cccc(-c2nnc(SCC(=O)Nc3cccc(OC)c3)n2N)c1 | . | . | - | - | - | -
NS(=O)(=O)c1ccc(S(=O)(=O)c2ccccc2)nc1 | 64 | - | - | - | - | -
COc1ccccc1NC(=O)COC(=O)c1[nH]c(=O)[nH]c(=O)c1N | - | . | - | - | . | .
CCCCN(C(=O)CCCSc1nc2ccccc2[nH]1)c1c(N)n(Cc2ccccc2)c(=O)[nH]c1=O | - | - | - | - | . | .
SMILES | CR mimetic SO | Fh CTSL1 inh | V-ATPase pHluor | hiPSC survival | Superoxide pick | DHE counter
Cc1[nH][nH]c(=O)c1C(c1ccc(O)c(Br)c1)c1c(C)[nH][nH]c1=O | 56 | - | - | - | - | -
Cc1cc(NC(=O)CNCC(c2ccccc2)N(C)C)c([N+](=O)[O-])cc1C (stereo not given) | 43 | - | - | - | - | -
Cc1ccc(C)c(NS(=O)(=O)c2ccccc2C)c1 | - | . | - | - | - | -
CCCCCC(=O)NC(=S)Nc1cccc(C(C)=O)c1 | 60 | - | - | - | - | -
CC1CCN(CCC(=O)Nc2ccc3c(c2)OCCO3)CC1 | 63 | - | . | . | - | -
CCc1c(C)nc2cc(-c3ccccc3)[nH]n2c1=O | - | - | - | - | - | -
CCCc1c(NC(=O)Nc2ccc(F)cc2)cnn1-c1ccccc1 | 61 | - | - | - | - | -
CCN(CC)S(=O)(=O)c1ccc(N2CCCC2)c(NC(=O)C2CSC3(C)CCC(=O)N23)c1 (stereo not given) | - | - | - | - | . | .
Cc1cc(C)c(S(=O)(=O)Nc2ccc(O)cc2)cc1C | - | - | - | - | . | .
COc1c(O)c(=O)n2c3ccccc3c3ccnc1c32 | 62 | - | - | - | - | -
